± gives the standard deviation of the averaged measurements.
system: TDF; assay: cell number relative to DMSO (% of DMSO); higher = more cells (less growth inhibition / toxicity); conditions: concentration: 10 µM; 24 h
How it was run: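 H1.0 nuclear intensity or cell number is stated as percent of the plate control, based on the median of replicates, and HCC1569 values were smoothed for positional effects. These came from HCC1569 and TDF cells treated with compounds at 10 µM for 24 h at 37 °C in triplicate, then fixed in 3.7% formaldehyde and stained with a rabbit anti-H1.0 antibody, an AlexaFluor 647 secondary and DAPI.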
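Also: TDF denotes transformed human dermal fibroblasts of mesenchymal origin.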

| Structure (SMILES) | cell number |
| --- | --- |
| CC[N+](CC)(CC)CCOc1cccc(OCC[N+](CC)(CC)CC)c1OCC[N+](CC)(CC)CC.[I-].[I-].[I-] [Gallamine triethiodide] | 99 |
| O=C1CN(N=Cc2ccc(-c3ccc([N+](=O)[O-])cc3)o2)C(=O)[N-]1.[Na+] [Dantrolene sodium] | 97 |
| CC(=O)C1(O)CCC2C3CCC4=CC(=O)CCC4(C)C3CCC21C (stereo not drawn) [17- Hydroxyprogesterone] | 96 |
| Cc1cc(O)c2c(c1)C(=O)c1cc(O)cc(O)c1C2=O [Emodin] | 96.8 ± 5.4 |
| COc1cc2ncnc(Nc3cccc(Cl)c3)c2cc1OC | 88 |
| Cc1ccc(F)c(NC(=O)Nc2ccc(-c3cccc4[nH]nc(N)c34)cc2)c1 | 90.1 |
| CC1CNCCN1S(=O)(=O)c1cccc2cnccc12.Cl.Cl (stereo not drawn) | 105 |
| CN(C)CCCn1cc(C2=C(c3c[nH]c4ccccc34)C(=O)NC2=O)c2ccccc21 [Bisindolylmaleimide I] | 80.3 |
| COC1C(OC(N)=O)C(O)C(Oc2ccc3c(O)c(NC(=O)c4ccc(O)c(CC=C(C)C)c4)c(=O)oc3c2C)OC1(C)C.[Na+] (stereo not drawn) [Novobiocin.Na] | 112 |
| COc1ccc2nc(S(=O)Cc3ncc(C)c(OC)c3C)[nH]c2c1 (stereo not drawn) [Omeprazole] | 102 |
| CC(=O)N[C@@H](CS)C(N)=O | 93.6 |
| COc1ccc(S(=O)(=O)Nc2cc(Cl)cc(Cl)c2OC)cc1N1CCNCC1.Cl | 100 |
| CC(C)(C)c1ccc(S(=O)(=O)Nc2ccc(-n3ccnc3)cc2)cc1 [Stem-Cell Factor/c-Kit Inhibitor, ISCK03] | 102 |
| Cl.Fc1ccc(C(OCCCc2cnc[nH]2)c2ccc(F)cc2)cc1 | 108 |
| CCCCCC=CCC=CCC=CCCCCCCC(=O)O [Dihomo-γ-linolenic acid] | 98.6 |
| CCCCOC(=O)NC(=O)C1c2ccccc2Oc2ccccc21 [butyl 9H-xanthen-9-ylcarbonylcarbamate] | 106 |
| O=c1c(-c2ccc(O)cc2)coc2cc(OC3OC(CO)C(O)C(O)C3O)ccc12 (stereo not drawn) [Daidzin] | 108 |
| Nc1ccc(O)c(C(=O)O)c1 [5-Aminosalicylic acid] | 103 |
| COc1ccc2c3c1OC1CC(O)C=CC31CCN(C)C2 (stereo not drawn) [Galanthamine] | 110 |

| Structure (SMILES) | cell number |
| --- | --- |
| O=C(O)c1cc(N(Cc2ccccc2O)Cc2cc(O)ccc2O)ccc1O [Lavendustin A] | 89.4 |
| COc1cc2c3cc1Oc1cc(ccc1O)CC1c4c(cc(OC)c(O)c4Oc4ccc(cc4)CC3N(C)CC2)CC[N+]1(C)C (single isomer, unassigned; (+)) [(+)-Tubocurarine chloride] | 92.5 |
| COc1ccc(C=C2c3ccccc3C(=O)c3ccccc32)cc1O [10-(3-hydroxy-4-methoxybenzylidene)-9(10H)-anthracenone] | 10.4 |
| O=c1c(-c2ccc(O)cc2)coc2cc(O)ccc12 [Daidzein] | 107 ± 14 |
| NC(=S)NCCCC(N)C(=O)O (stereo not drawn) [Thiocitrulline] | 112 |
| CN(C)CCC(c1ccc(Cl)cc1)c1ccccn1.O=C(O)C=CC(=O)O (racemic) | 107 |
| CCCCCC=CCC(O)C=CC=CC=CC(O)CCCC(=O)O [5(S),12(S)-DIHETE all trans] | 106 |
| CN(C)c1ccc(O)c2c1CC1CC3C(N(C)C)C(=O)C(C(N)=O)=C(O)C3(O)C(=O)C1=C2O.Cl (stereo not drawn) [Minocycline hydrochloride] | 109 |
| Cl.NCCCC(N)(C(=O)O)C(F)F (racemic) [DL-alpha-Difluoromethylornithine hydrochloride] | 111 |
| Nc1ccc(C(=O)O)c(O)c1 [4-Aminosalicylic acid] | 98.2 |
| COc1cccc2c1C(=O)c1c(O)c3c(c(O)c1C2=O)CC(O)(C(=O)CO)CC3OC1CC(N)C(O)C(C)O1.Cl (stereo not drawn) [Doxorubicin.HCl] | 17.1 ± 3.7 |
| CCn1cc(C(=O)O)c(=O)c2cc(F)c(N3CCNCC3)nc21 [Enoxacin] | 91.3 |
| NC(=O)c1ncn(C2OC(CO)C(O)C2O)c1O (stereo not drawn) [Mizoribine] | 99.2 |
| CCC(C)n1ncn(-c2ccc(N3CCN(c4ccc(OCC5COC(Cn6cncn6)(c6ccc(Cl)cc6Cl)O5)cc4)CC3)cc2)c1=O (stereo not drawn) [Itraconazole] | 93 |
| CCN(c1nc(N)c(C(=O)N=C(N)N)nc1Cl)C(C)C [5-(N-Ethyl-N-isopropyl)amiloride] | 95 |
| CC(C)[N+]1(C)C2CCC1CC(OC(=O)C(CO)c1ccccc1)C2.[Br-] (stereo not drawn) [Ipratropium.Br] | 98 |
| COc1c2c(nc3ccccc13)OC(C(C)(O)CO)C2 (stereo not drawn) [Dubinidine] | 104 ± 5.6 |
| COc1cccc2c1C1CN(CCCCn3c(=O)[nH]c4c(sc5ncc(-c6ccccc6)nc54)c3=O)CC1CO2.Cl (stereo not drawn) [Fiduxosin hydrochloride] | 103 |
| COc1ccc(C=Cc2cc(OC)cc(=O)o2)cc1 [Yangonin] | 80.2 |
